Where “and” joins values, the source holds several entries; their conditions need not be identical. Identical values can stand only once.
Experiments:
[1] = test system: Botulinum neurotoxin type F light chain protease (Clostridium botulinum); experiment: Clostridium botulinum type F light chain protease inhibitors, microsphere substrate cleavage, validation (AID 588459); conditions: multiplex microsphere protease substrate cleavage assay, flow cytometry; at 10 µM; active compounds read high
[2] = biological target: Botulinum neurotoxin type A (Clostridium botulinum) (UniProt P0DPI0); experiment: BoNT/A light chain protease inhibitors, biochemical, multiplex microsphere flow cytometry, validation set (AID 588460); conditions: at 10 µM, active compounds read high
Chain of Botulinum neurotoxin type A (Clostridium botulinum) (P0DPI0 whole entry, looked up): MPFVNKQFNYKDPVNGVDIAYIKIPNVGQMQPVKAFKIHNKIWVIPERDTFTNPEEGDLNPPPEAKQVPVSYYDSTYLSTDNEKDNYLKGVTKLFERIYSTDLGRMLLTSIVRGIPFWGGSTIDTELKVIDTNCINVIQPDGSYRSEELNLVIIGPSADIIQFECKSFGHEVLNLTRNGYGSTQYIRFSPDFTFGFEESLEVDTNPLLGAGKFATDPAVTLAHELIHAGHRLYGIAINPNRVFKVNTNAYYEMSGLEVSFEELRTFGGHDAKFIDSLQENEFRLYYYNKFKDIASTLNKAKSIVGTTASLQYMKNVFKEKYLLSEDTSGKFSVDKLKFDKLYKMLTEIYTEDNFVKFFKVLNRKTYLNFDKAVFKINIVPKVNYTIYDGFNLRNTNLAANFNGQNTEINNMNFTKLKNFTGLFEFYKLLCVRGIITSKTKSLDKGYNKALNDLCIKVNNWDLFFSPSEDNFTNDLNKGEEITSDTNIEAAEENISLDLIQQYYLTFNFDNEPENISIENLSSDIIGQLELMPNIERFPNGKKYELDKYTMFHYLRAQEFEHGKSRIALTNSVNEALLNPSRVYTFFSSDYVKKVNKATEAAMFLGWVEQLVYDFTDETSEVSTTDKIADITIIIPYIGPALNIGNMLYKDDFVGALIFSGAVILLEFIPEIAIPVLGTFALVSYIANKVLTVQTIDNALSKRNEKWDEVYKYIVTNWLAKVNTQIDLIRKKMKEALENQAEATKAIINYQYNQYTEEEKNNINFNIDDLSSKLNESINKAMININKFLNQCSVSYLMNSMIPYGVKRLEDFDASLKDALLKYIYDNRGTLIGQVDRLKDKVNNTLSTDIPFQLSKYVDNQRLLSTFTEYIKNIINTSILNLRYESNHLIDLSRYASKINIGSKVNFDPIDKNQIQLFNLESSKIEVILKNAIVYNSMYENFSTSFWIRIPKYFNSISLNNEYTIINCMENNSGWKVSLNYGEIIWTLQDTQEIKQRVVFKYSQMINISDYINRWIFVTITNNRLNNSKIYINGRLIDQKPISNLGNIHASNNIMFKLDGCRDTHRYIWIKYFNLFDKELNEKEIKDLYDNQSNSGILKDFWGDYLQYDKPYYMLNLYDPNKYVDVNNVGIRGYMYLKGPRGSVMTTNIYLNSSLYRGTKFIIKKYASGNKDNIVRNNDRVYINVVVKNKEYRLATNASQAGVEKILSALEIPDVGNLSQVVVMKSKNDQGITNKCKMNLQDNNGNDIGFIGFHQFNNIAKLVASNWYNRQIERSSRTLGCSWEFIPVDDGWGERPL

[3] = biological target: Lethal factor (Bacillus anthracis) (UniProt P15917); experiment: Bacillus anthracis lethal factor inhibition, microsphere flow cytometry protease assay, validation at 10 µM (AID 588461); conditions: multiplex microsphere protease cleavage assay, active compounds read high
Chain of Lethal factor (Bacillus anthracis) (P15917 whole entry, looked up): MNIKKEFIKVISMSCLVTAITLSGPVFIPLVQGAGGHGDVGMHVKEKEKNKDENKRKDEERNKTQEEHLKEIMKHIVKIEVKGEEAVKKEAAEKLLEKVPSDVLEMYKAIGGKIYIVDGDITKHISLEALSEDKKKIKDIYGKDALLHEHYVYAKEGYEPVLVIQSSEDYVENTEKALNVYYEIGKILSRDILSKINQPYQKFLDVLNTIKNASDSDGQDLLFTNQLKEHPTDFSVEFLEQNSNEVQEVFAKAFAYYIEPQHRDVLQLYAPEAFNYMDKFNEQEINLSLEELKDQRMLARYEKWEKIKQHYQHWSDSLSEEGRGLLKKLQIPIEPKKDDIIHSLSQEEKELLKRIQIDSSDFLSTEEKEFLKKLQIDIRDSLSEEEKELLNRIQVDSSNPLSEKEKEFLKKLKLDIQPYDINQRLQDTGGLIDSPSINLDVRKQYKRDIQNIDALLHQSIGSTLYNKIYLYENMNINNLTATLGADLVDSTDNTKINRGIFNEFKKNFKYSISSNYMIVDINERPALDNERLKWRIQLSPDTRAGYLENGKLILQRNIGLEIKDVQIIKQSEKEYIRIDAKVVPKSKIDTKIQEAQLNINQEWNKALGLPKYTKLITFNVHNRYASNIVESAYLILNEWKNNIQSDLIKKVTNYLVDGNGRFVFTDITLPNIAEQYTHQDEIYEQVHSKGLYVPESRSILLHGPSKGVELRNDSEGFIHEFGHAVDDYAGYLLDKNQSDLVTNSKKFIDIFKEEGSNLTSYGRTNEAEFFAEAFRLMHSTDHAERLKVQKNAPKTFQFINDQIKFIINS

Measured: inhibition

Cc1ccc(Cl)c(Nc2ccccc2C(=O)O)c1Cl
inactive: [1] -4.5% | [2] 0.2% | [3] 0.3%

CCCCCC(=O)O[C@]1(C(C)=O)CC[C@H]2[C@@H]3CCC4=CC(=O)CC[C@]4(C)[C@H]3CC[C@@]21C
inactive: [1] 1.9% | [2] 1.3% | [3] -1.6%

NS(=O)(=O)c1cc2c(cc1C(F)(F)F)NC(Cc1ccccc1)NS2(=O)=O (stereo not given)
inactive: [1] 2.4% | [2] 1.4% | [3] 3.5%

CC1(C)S[C@@H]2[C@H](NC(=O)Cc3ccccc3)C(=O)N2[C@H]1C(=O)O
inactive: [1] 4.2% | [2] 1.7% | [3] -0.8%

CCOc1ccc(OCCSc2nc3ccccc3[nH]2)cc1
inactive: [1] -6.7% | [2] -1.3% | [3] -1.8%

Nc1cccc(C(=O)O)c1
inactive: [1] -0.6% | [2] -0.3% | [3] 3.3%

C(=C\c1ccccc1)/CN1CCN(C(c2ccccc2)c2ccccc2)CC1
inactive: [1] -0.8% | [2] -1.7% | [3] -9.2%

COc1ccccc1Oc1c(C)oc2c(CN3CCN(CCO)CC3)c(O)ccc2c1=O
inactive: [1] -2.3% | [2] -1.2% | [3] 1.4%

CC(=O)OCC[N+](C)(C)C
inactive: [1] -3.2% and 0.5% | [2] 0.2% and -1.8% | [3] 3.8% and -0.3%

Fc1ccc(NC(=S)Nc2ccccc2Cl)cc1
inactive: [1] 1.8% | [2] -0.7% | [3] -3.5%

COc1ccc2nc(NC(=O)Nc3ccccc3)sc2c1
inactive: [1] -3.1% | [2] -2.6% | [3] -2.7%

CCc1oc2ccccc2c1C(=O)c1cc(Br)c(O)c(Br)c1
inactive: [1] -6.8% | [2] -0.5% | [3] -0.4%

COC(=O)c1ccc(=O)n(Cc2ccco2)c1
inactive: [1] 3.3% | [2] -0.2% | [3] 3.8%

CS(=O)c1ccccc1O (stereo not given)
inactive: [1] 1.4% | [2] 0% | [3] -9.2%

CC[N+](C)(C)Cc1ccccc1Br
inactive: [1] 2.1% | [2] -0.1% | [3] 0.6%

Cc1ccc2c(ccc(=S)n2C)c1
inactive: [1] 1.7% | [2] 0.8% | [3] 7.4%

C#CCN(C)Cc1ccccc1
inactive: [1] 2.5% | [2] -0.5% | [3] -2.8%

CC(=Nc1ccccc1)C1=C(O)CCCC1=O
inactive: [1] -3.4% | [2] -0.9% | [3] -5.7%

COCCCNc1nc2c([nH]1)c(=O)[nH]c(=O)n2C
inactive: [1] 2.6% | [2] 1.1% | [3] 1.3%

OC12CCCCC1C(c1ccc3c(c1)OCO3)N(Cc1cccc(F)c1)CC2 (stereo not given)
inactive: [1] -0.1% | [2] -1.3% | [3] -2.8%

CCN(CC)CCN1C(=O)C(=O)/C(=C(/O)c2c(C)[nH]c(C(=O)OC)c2C)C1c1cccnc1 (stereo not given)
inactive: [1] -1.7% | [2] -0.9% | [3] -4.4%

CCOC(=O)C1=C(C)N[C@@]2(O)c3ccccc3C(=O)[C@@]12O
inactive: [1] 2.4% | [2] 0.5% | [3] -1.2%

CCOC(=O)C1C(=O)CC(C)(O)C(C(=O)OCC)C1/C=C/c1ccccc1 (stereo not given)
inactive: [1] 1.1% | [2] 1% | [3] -1.4%

CC(C)(C)[C@]1(O)CCN2C[C@H]3c4ccccc4CCc4cccc(c43)[C@@H]2C1
inactive: [1] -2.1% | [2] 0% | [3] -2.4%

Cc1ccc(C(=O)O)cc1NC(=O)c1cccs1
inactive: [1] -1.2% | [2] 0% | [3] 2%

Reference: PubChem BioAssay
